Only a selection was taken, and hits are over-represented in it overall.
Marburg entry inh: inhibitors of Marburg virus binding or cell entry; Marburg virus pseudotyped entry inhibition, cell reporter; Potency, µM (doses to about 37.8 µM), for inactives: at the top dose activity change, negative = inhibition, most hits filed as inhibitors; hit rate 1.8% among 300,000; AID 540276; calls by dose curve; tested in HEK293 cells; also: potency is read from the fitted curve at half-maximal effect; % is scaled to controls: 0 for no effect and ±100 for the full control effect
AMA1-RON2 inh: disrupts binding of P. falciparum AMA1 to RON2; AlphaScreen AMA1-biotinylated RON2 peptide binding; Potency, µM (doses to about 58.2 µM), for the others: top-dose activity change, negative = inhibition, most hits filed as inhibitors; hit rate 0.2% among 360,000; active = well fitted inhibition curve with a large enough effect; inconclusive = small, poorly fitted or top-dose-only effect; inactive = no such curve, though single readings can be large or run the other way;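 also: potency is read from the fitted curve at half-maximal effect; 0% = vehicle wells and -100% = peptide control; nearly all actives have a fitted effect of over 45% in size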
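AMA1 (3D7) with his tag at 25 nM final met compounds first, then biotinylated RON2 peptide at 25 nM; detection used donor plus acceptor beads, 10 µg/mL apiece, read by AlphaScreen after 30 min at room temperature.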
Shiga inhibitor: inhibitors of Shiga toxin in Vero cells | inhibition, % at 38.7 µM | hit rate 9.2% among 290,000 | Vero cells, Shiga toxin protein synthesis inhibition reporter; in the data active = inhibition mostly above about 28%, no sharp cut-off; inactive = mostly below about 43%; also: 0% is about no effect
Cycloheximide cs: affects cycloheximide protein synthesis inhibition readout, counter-screen; cell reporter, cycloheximide protein synthesis inhibition counterscreen; max response, %; hit rate 12% among 300,000; AID 2314; in the data active = max response mostly above about 13%, no sharp cut-off; inactive = mostly below about 14%; also: read at 38.3 µM for the half of the compounds with a filed dose; 0% is about no effect
Lassa entry inh: Lassa virus entry inhibition | Lassa virus pseudotype entry inhibition, cell reporter | Potency, µM (titrated, usually from 37.9 µM), for inactives: top-dose activity change, negative = inhibition, usual class: inhibitors | hit rate 1.2% among 300,000 | AID 540256; calls by dose curve; tested in HEK293 cells; also: potency is read from the fitted curve at half-maximal effect; % is scaled to controls: 0 for no effect and ±100 for the full control effect; nearly all actives have a fitted effect of over 50% in size
Starred values were filed as active, the others as inactive; ? = inconclusive; / = not tested or not shown; + = active, no number; [ ] = remark or other dose.

SMILES	Marburg entry inh	AMA1-RON2 inh	Shiga inhibitor	Cycloheximide cs	Lassa entry inh
NC(=S)N/N=C/c1cn(-c2ccccc2)nc1-c1cccnc1	/	92%	22	19*	/
CNS(=O)(=O)c1cccc(C(=O)OCc2csc(-c3ccccc3)n2)c1	?	-6%	63*	33*	?
Cc1cccc(NC(=O)c2ccccn2)c1C	?	17%	77*	32*	?
O=C(N/N=C/c1ccccn1)c1ccc(Cl)c(Cl)c1	/	/	69*	44*	/
COCCN1C(=O)COc2ccccc2C1C(=O)Nc1ccc2c(c1)OCCO2 (centres undefined)	/	-3%	/	/	/
C/C(=N\NC(=S)NCCc1ccccc1)c1cccs1	3%	3%	24	17*	-26%
CN(C)S(=O)(=O)c1cccc(NC(=O)c2ccc(COc3ccccc3)cc2)c1	8.9µM*	3%	17	13	?
COc1ccc([C@@H]2CC(=O)c3c(O)cc(O[C@@H]4O[C@H](CO)[C@@H](O)[C@H](O)[C@H]4OC4O[C@@H](C)[C@H](O)[C@@H](O)[C@H]4O)cc3O2)cc1O (some centres undefined)	/	/	2	-2	/
Cc1cccc(S(=O)(=O)Nc2ccc(-c3nc4ccc(C)cc4s3)cc2)c1	?	-11%[11.6 µM]	74*	83*	?
COc1ccc(NS(=O)(=O)c2ccc(NC(=O)c3ccccn3)cc2)cc1	/	19%	/	/	/
COc1ccc(CN(C)CC(=O)Nc2ccccc2-c2ccccc2)c(OC)c1	?	1%	-2	11	?
O=C(NC1CC1)c1ccc2c(c1)ncn2C1CCCC1	11%	?	69*	33*	21%
Cc1ccc2nc(NC(=O)C3CC(=O)N(Cc4ccco4)C3)sc2c1 (centres undefined)	10%[46.1 µM]	-8%	25	19*	25%[46.1 µM]
CCOc1ccc(/C(O)=C2/C(=O)C(=O)N(c3ncccn3)C2c2ccccc2)cc1 (centres undefined)	-10%	-2%	58*	66*	1%
C#CC[N+]1(CC#Cc2ccccc2)CCCCC1	19%[46.1 µM]	-10%	1	-5	-2%
Nc1c(CNCc2nnn(Cc3ccccc3)c2N)nnn1Cc1ccccc1	/	92%	/	/	/
CN1OC[C@@H]2CN[C@H](c3ccc(-c4cc5ccccc5o4)cc3)C[C@@H]21	/	-12%	/	/	/
CCOC(=O)CNC(=O)c1ccc(OCC(F)(F)F)cc1	/	2%	82*	28*	/
COc1ccc(S(=O)(=O)N2CCC[C@H]2C(=O)N2CCC[C@H]2C(=O)N(C)Cc2ccccc2)cc1C	/	-1%	/	/	/
CC(C)[C@H](NC(=O)N1c2ccccc2NC(=O)[C@@H]1C(C)C)C(=O)N[C@@H](Cc1c[nH]c2ccccc12)C(=O)O	/	-2%	-2	-1	/
CC(C)Nc1nnc(SCC(=O)Nc2sccc2C#N)s1	/	-4%	/	/	/
Cn1c(NC(=O)c2cccnc2)nc2ccccc21	?	66%	+	38*	?
COc1ccc(C(=O)O/N=C2\CCCc3nonc32)cc1	7%	12%	-3	-1	12%
CC1=CC(C)(C)Nc2ccc(OC(=O)c3ccco3)cc21	?	-18%	38	17*	?
COc1ccc(NC(=O)CSc2nccn2Cc2ccccc2)c(OC)c1	0%	-5%	17	12	1%
SMILES	Marburg entry inh	AMA1-RON2 inh	Shiga inhibitor	Cycloheximide cs	Lassa entry inh
COc1ccc(C(C)(C)C)cc1NC(=O)c1ccc2ncsc2c1	-26%[46.1 µM]	-10%	72*	27*	22%
O=C(NCCc1ccccc1)C1CCC(=O)N1C1CCCC1 (centres undefined)	13%	9%	28	6	-7%
COc1cc(/C=C/c2cc(OC(C)=O)c3ccccc3n2)c(OC(C)=O)c([N+](=O)[O-])c1	?	-10%	-3	-1	?
NC(=O)c1nsc(C(=O)N(c2ccccc2)C(C(=O)NCc2ccc(F)cc2)c2ccc(O)cc2)c1N (centres undefined)	?	-9%	20	6	2.2µM*
Cc1cc(/C=C(\C#N)C(=O)NCc2cccs2)c(C)n1-c1ccccc1F	-30%	0%	80*	52*	?
CC1=C(C(=O)Nc2ccccc2)C(CC(C)C)n2nc(SCc3ccccc3C)nc2N1 (centres undefined)	-13%[46.1 µM]	/	/	/	-1%[46.1 µM]
COc1ccc(NS(=O)(=O)NC(=O)c2c(C)n(C)c3ccccc23)cc1	/	5%	-6	24*	/
O=C1CC(c2ccc(O)c(O)c2)Oc2cc(O)cc(O)c21 (centres undefined)	/	-15%	19	-2	/
COc1cc(NC(=O)Cn2c(C)cc(C)c(C#N)c2=O)cc(OC)c1	/	/	/	/	19%[46.1 µM]
CC(C)(C)NC(=O)COC(=O)c1ccccc1OCC(=O)Nc1ccc(Br)cc1	?	12%	35*	17*	0%
COc1cccc2c(=O)n(CC(=O)Nc3ccccc3F)ccc12	/	9%	23*	27*	/
O=C(Nc1ccccc1)OCCOc1ccccc1Br	/	24%	28*	35*	/
Cc1cc(C)cc(C(=O)NCCc2sc(-c3ccc(F)cc3)nc2C)c1	/	/	/	/	-3%[46.1 µM]
COc1ccc(CNC(=O)C/C(C)=N/NC(=O)c2cnccn2)cc1	5%[46.1 µM]	119%	71*	45*	?
CCc1ccccc1NC(=O)c1cc(-c2ccc(OC)cc2)on1	-4%[46.1 µM]	-4%	1	-1	5%[46.1 µM]
O=C(N/N=C/c1cccnc1)c1ccc([N+](=O)[O-])cc1Cl	-8%	7%	35	10	2%
COc1ccc(-n2nc3ccc(NC(=O)c4c(OC)cccc4OC)cc3n2)cc1	?	/	52	36*	-15%[46.1 µM]
O=C(COc1ccccc1Cl)NC(=O)NC1CCCCC1	18%	0%	/	/	21%
O=[N+]([O-])c1nn(-c2ccc3c(c2)OCCO3)n(O)c1=NCc1ccc(F)cc1	?	-27%	92*	103*	?
CCOc1ccccc1NC(=O)c1ccc(Cl)c(NC(=O)CC(c2ccccc2)c2ccccc2)c1	15µM*	0%	7	-3	-4%
CC(C)C1Oc2ccccc2N(CC(=O)NCCCN2C(C)CCCC2C)C1=O (centres undefined)	-11%	-6%	-9	-4	6%
CN1CCN(C(=O)c2ccc(COc3ccc(C(C)(C)C)cc3)o2)CC1	-31%	-2%	65*	49*	-14%
COc1ccc(OCc2cc(C(=O)N(Cc3nccn3C)C(C)C)no2)c2ccccc12	/	-15%	47*	43*	/
Cc1ccc(S(=O)(=O)N2CCCN(C(=O)c3cc4ccccc4[nH]3)CC2)cc1	25%[46.1 µM]	-13%	81*	54*	0%
O=C(CCSCc1ccccc1)Nc1ccc2c(c1)OCCO2	0%	-3%	48*	59*	4%
COCCNC(=O)Cn1cc(/C=C(\C#N)C(=O)NC2CCCC2)c2ccccc21	/	?	/	-1	/
CCc1ccc(-n2c(=O)c3sc4ccccc4c3n(CC(=O)NCc3ccccc3)c2=O)cc1	9%[46.1 µM]	/	/	/	?
